This note sets out measurements from PubChem BioAssay (NCATS).

The structures appear in SMILES notation. Records with an inconclusive call do not appear. Activity calls are given as the source filed them. Unless noted, the call rests on the fitted dose curve; in most records, active means well fitted inhibition curve with a large enough effect; inconclusive means small, poorly fitted or top-dose-only effect; inactive means flat fitted curve, though single readings scatter.

A short description of assay [1]: qHTS drug screen for cell cycle checkpoint inhibitors in PARPi-resistant BRCA-mutant ovarian cancer cell lines. (AID 1963452; calls by dose curve). The conditions noted are these: PEO1/OlaR viability, CellTiter-Glo luminescence, 96 h, stronger effect = lower value. An outline of the steps: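 PEO1, PEO4 and PEO1/OlaR ovarian cancer cells, 600 per well, exposed 96 h at 37C to a dilution series. Viability read by CellTiter-Glo luminescence, normalized to DMSO and empty wells; activity summarized as Z-AUC.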

Assay [2] is described as follows: qHTS for identification of novel therapeutic agents for treatment of microphthalmiaassociated transcription factor (MiT) renal cell carcinoma (RCC) (AID 1963991; calls by dose curve; further: potency means the concentration at half of the fitted maximal effect;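 on z-score: curves scaled with 100% = DMSO viability and 0% = empty wells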). The settings on record: CellTiter-Glo, 48 h; for z-score: stronger effect = lower value. An outline of the steps:
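UOK109/UOK124/UOK145 (TFE3 fusions, three partners); 500 cells/well; MIPE v4.0, 1912 cpds, 11 conc.; 48 h, 37 C; CellTiter-Glo, 15 min RT; lum. Norm.: DMSO 100%, empty 0%.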

Assay [3] is described as follows: qHTS profiling for inhibitors of Plasmodium falciparum proliferation (AID 504749). Further: potency means the concentration at half of the fitted maximal effect.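 On activity, negative = inhibition: 0% = DMSO vehicle and full inhibition = artemisinin control.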 On all read-outs here: nearly all actives have a fitted effect of over 60% in size. The conditions noted are these: P. falciparum in erythrocytes, SYBR Green DNA, 72 h; for activity, negative = inhibition: at 28.7 µM (top of the series). The method, boiled down:
(§1)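 P. falciparum-infected erythrocytes (0.3% parasitemia, 2.5% hematocrit) incubated with compound 72 h at 37 C, 5% CO2. Parasite DNA detected by SYBR Green after lysis, overnight at room temperature; normalised to 0.29 uM artemisinin and DMSO.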

A further assay concerns 3D7. Described as above. The settings on record: P. falciparum in erythrocytes, SYBR Green DNA, 72 h; series mostly up to 28.7 µM. An outline of the steps: as §1
Another assay deals with 7G8. Described as above. The settings on record: P. falciparum in erythrocytes, SYBR Green DNA, 72 h; series mostly up to 28.7 µM. An outline of the steps:
as §1

Another assay deals with AA1029. The assay is described as above. The conditions noted are these: P. falciparum in erythrocytes, SYBR Green DNA, 72 h; series mostly up to 28.7 µM. The method, boiled down: as §1
A further assay concerns AS120. Described as above. The settings on record: P. falciparum in erythrocytes, SYBR Green DNA, 72 h; series mostly up to 28.7 µM. The method, boiled down: as §1
In a further assay the test system is ATS189. The assay is described as above. The conditions noted are these: P. falciparum in erythrocytes, SYBR Green DNA, 72 h; series mostly up to 28.7 µM. The method, boiled down:
as §1

A further assay has as its system ATS95. The assay is described as above. The settings on record: P. falciparum in erythrocytes, SYBR Green DNA, 72 h; series mostly up to 28.7 µM. An outline of the steps:
as §1

In another assay the test system is C2A. The description is as above. The settings on record: P. falciparum in erythrocytes, SYBR Green DNA, 72 h; series mostly up to 28.7 µM. An outline of the steps: as §1
For a further assay, the system named is CP185. The description is as above. The settings on record: P. falciparum in erythrocytes, SYBR Green DNA, 72 h; series mostly up to 28.7 µM. An outline of the steps:
as §1

The test system of another assay is CP191. The assay is described as above. The settings on record: P. falciparum in erythrocytes, SYBR Green DNA, 72 h; series mostly up to 28.7 µM. An outline of the steps: as §1
A further assay concerns CP192. The assay is described as above. The settings on record: P. falciparum in erythrocytes, SYBR Green DNA, 72 h; series mostly up to 28.7 µM. The method, boiled down:
as §1

The next assay has as its system CP194. The assay is described as above. The conditions noted are these: P. falciparum in erythrocytes, SYBR Green DNA, 72 h; series mostly up to 28.7 µM. The method, boiled down:
as §1

In another assay the test system is CP201. The description is as above. The conditions noted are these: P. falciparum in erythrocytes, SYBR Green DNA, 72 h; series mostly up to 28.7 µM. An outline of the steps:
as §1

The test system of a further assay is CP211. The assay is described as above. The settings on record: P. falciparum in erythrocytes, SYBR Green DNA, 72 h; series mostly up to 28.7 µM. An outline of the steps:
as §1

The next assay deals with CP215. The assay is described as above. The settings on record: P. falciparum in erythrocytes, SYBR Green DNA, 72 h; series mostly up to 28.7 µM. The method, boiled down:
as §1

The next assay deals with CP217. The description is as above. The conditions noted are these: P. falciparum in erythrocytes, SYBR Green DNA, 72 h; series mostly up to 28.7 µM. The method, boiled down:
as §1

Another assay has as its system CP237. The description is as above. The settings on record: P. falciparum in erythrocytes, SYBR Green DNA, 72 h; series mostly up to 28.7 µM. The method, boiled down: as §1
Setting [4] is: measured here: PEO1 parental Z-AUC.
[5] abbreviates: TFE3-RCC UOK109 viability, measured here: UOK109 Z-AUC.
The mark [6] stands for this setting: TFE3-RCC viability, measured here: UOK124 Z-AUC.
Setting [7] is: TFE3-RCC viability, measured here: UOK145 Z-AUC.

As to `COC(=O)[C@@H](N)CCCN=C(N)N[N+](=O)[O-]`, the Z-AUC is -0.673 (inactive) in assay [1], -0.429 in assay [1] (setting [4]) and -0.589 in assay [1] (measured here: PEO4 Z-AUC). Also, the z-score amounted to 0.59 in assay [2] (setting [5]), 0.788 in assay [2] (setting [6]) and 2.13 in assay [2] (setting [7]). Besides, the activity, negative = inhibition in [3] (parasite line A) is 8.8% (inactive); in assay [3] (parasite line B), 10.5% (inactive). The Potency result in the assay on 3D7, with 7G8, in the assay with AA1029, in the assay on AS120, in the assay on ATS189 and in the assay on ATS95 was “inactive” in each case. Also, the Potency entry in the assay on C2A, with CP185, in the assay on CP191, with CP192, with CP194 and in the assay on CP211 was “inactive” in each case. Moreover, the Potency entry in the assay on CP215, in the assay with CP217 and with CP237 was “inactive” throughout. Besides, the compound was called inactive in the assay with CP201.
For `CSCC[C@@H](NC(=O)[C@@H](Cc1ccccc1)NC(=O)CNC(=O)CNC(=O)[C@@H](N)Cc1ccc(O)cc1)C(=O)O`, the Z-AUC in assay [1] was 1.29 (inactive); in assay [1] (setting [4]), 1.17; in assay [1] (measured here: PEO4 Z-AUC) it was 1.05. Besides, the z-score in assay [2] (setting [5]) was determined as 0.576; in assay [2] (setting [6]), 0.642; in assay [2] (setting [7]) it was 1.12.
For the compound `CC1=C(O)C(=O)C=C2C1=CC=C1[C@@]2(C)CC[C@@]2(C)[C@@H]3C[C@](C)(C(=O)O)CC[C@]3(C)CC[C@]12C`, the Z-AUC in assay [1] was -0.53 (inactive); in assay [1] (setting [4]), -1.33; in [1] (measured here: PEO4 Z-AUC) it was -0.972. The Potency in [2] (TFE3-RCC UOK109 viability) is 2.64 µM (active). Also, the z-score was -1.17 in assay [2] (setting [5]), -1.16 in assay [2] (setting [6]) and -1.07 in assay [2] (setting [7]).
For `C[C@@H]1[C@H](O)[C@@H](C)C=CC=CCCC=CC=CC=CC=C[C@H](O[C@H]2O[C@@H](C)[C@H](O)[C@@H](N)[C@@H]2O)CC2O[C@](O)(C[C@@H](O)[C@H](O)CC[C@@H](O)C[C@@H](O)C[C@@H](O)CC(=O)O[C@H]1C)C[C@H](O)[C@H]2C(=O)O`, the z-score in assay [2] (setting [5]) was 0.777; in [2] (setting [6]), 0.659; in assay [2] (setting [7]) it was -1.57.
For the compound `COc1ccc(CC2NCCc3cc(OC)c(OC)cc32)cc1OC` (stereo not drawn), the z-score in assay [2] (setting [5]) came to 0.368; in assay [2] (setting [6]) it was 0.055; in assay [2] (setting [7]) it was 0.8.
In the case of `CCOP(=O)(OCC)C(C)NC(=O)N(CCCl)N=O` (stereo not drawn), the Z-AUC is 1.21 (inactive) in assay [1], 0.417 in [1] (setting [4]) and 0.472 in [1] (measured here: PEO4 Z-AUC). For the same compound, the z-score is 0.0132 in assay [2] (setting [5]), -0.441 in assay [2] (setting [6]) and 0.402 in [2] (setting [7]).
For `O=S(=O)(CC1CS1)c1ccc(Oc2ccccc2)cc1` (stereo not drawn), the results for the Z-AUC in [1], in assay [1] (setting [4]) and in assay [1] (measured here: PEO4 Z-AUC) were 1.02 (inactive), 1.86 and 1.74, respectively.
For `CCCN1CCO[C@@H]2c3cc(O)ccc3OC[C@@H]21`, the z-score was 0.649 in assay [2] (setting [5]), 0.425 in assay [2] (setting [6]) and 0.561 in assay [2] (setting [7]).
For the compound `C#CC1(O)CCC2C3CCC4=CC(=O)CCC4(C)C3CCC21C` (stereo not drawn), the figures for the Z-AUC in [1], in assay [1] (setting [4]) and in assay [1] (measured here: PEO4 Z-AUC) were 0.597 (inactive), 0.372 and 0.608, respectively. The values for the z-score in assay [2] (setting [5]), in assay [2] (setting [6]) and in [2] (setting [7]) were 0.285, 0.199 and 0.147, respectively. The figures for the activity, negative = inhibition in assay [3] (parasite line A) and in assay [3] (parasite line B) were 7.72% (inactive) and 0.354% (inactive), respectively. For the same compound, the Potency result in the assay on 3D7, in the assay with 7G8, in the assay on AA1029, with AS120, in the assay on ATS189 and with ATS95 was “inactive” in each case. Further, the Potency entry in the assay on C2A, with CP185, with CP191, with CP192, in the assay with CP194 and with CP211 was “inactive” throughout. Besides, the Potency entry with CP215, with CP217 and with CP237 was “inactive” in each case. Moreover, the outcome in the assay on CP201 was inactive.
Regarding `Clc1ccccc1C(c1ccccc1)(c1ccccc1)n1cccn1`, the Z-AUC is 0.364 (inactive) in assay [1], 0.863 in [1] (setting [4]) and 1.14 in assay [1] (measured here: PEO4 Z-AUC). Moreover, the z-score in [2] (setting [5]) was -0.446; in assay [2] (setting [6]) it was 0.841; in assay [2] (setting [7]), -1.28.
With `CC(=Cc1csc(C)n1)[C@@H]1C[C@H]2O[C@@H]2CCC[C@H](C)[C@@H](O)[C@@H](C)C(=O)C(C)(C)[C@@H](O)CC(=O)O1`, the z-score is -3.27 in [2] (setting [5]), -1.59 in assay [2] (setting [6]) and -2.88 in assay [2] (setting [7]).
Take `C[C@@H]1CC[C@H]2[C@@H](C)C(=O)O[C@@H]3O[C@@]4(C)CC[C@H]1[C@]32OO4`: the z-score amounted to 0.72 in assay [2] (setting [5]), 0.74 in assay [2] (setting [6]) and 0.344 in assay [2] (setting [7]).
In the case of `CC(=O)[O][Hg][c]1ccccc1`, the Potency in assay [3] (parasite line B) is 6.31 µM (active).
In the case of `O=[N+]([O-])c1ccc([As](=O)(O)O)cc1`, in assay [3] (parasite line B), the Potency is 6.31 µM (active).
